# Jurkat NFkB inh: inhibitors of induced NF-kB luciferase reporter, primary screen, TCR NF-kB activation inhibitor project, cell-based, luminescence, uHTS; 0.53% of 330,000 active; inhibition, % at 4 µM; Jurkat, PMA/ionomycin-induced NF-kB luciferase reporter; in the data active means inhibition above about 50%
# 697 NFkB inh: inhibitors of PMA/ionomycin-induced NF-kB reporter, 697 cells, primary screen, B-cell NF-kB inhibitor project, cell-based, luminescence, uHTS; 0.33% of 330,000 active; 697 B-cell NF-kB luciferase reporter, 16 h; AID 435022, 2010; inhibition, % at 4 µM; in the data active means inhibition above about 35%
# Mdm2-MdmX inh: inhibitors of human Mdm2-MdmX association, primary screen, cell-based, luminescence, split luciferase, SaOS-2, uHTS; Protein Mdm4 (Homo sapiens) + E3 ubiquitin-protein ligase Mdm2 (Homo sapiens), …; SaOS-2 split-luciferase Mdm2/MdmX complementation; inhibition, % at 8 µM; 3% of 330,000 active; AID 485346, 2010;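 active means inhibition of at least 50% at 8 µM in the primary screen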
# Gli-Sufu block: Gli-Sufu pathway antagonists, primary screen, luciferase luminescence, Sufu-KO-LIGHT cells, uHTS. Sufu-KO-LIGHT fibroblasts, Gli luciferase reporter luminescence. inhibition, % at 5 µM. 0.74% of 340,000 active. AID 588413, 2011;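 active means inhibition above about 55%, limit read from the data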;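 further: 0% = DMSO-treated cells and 100% = wells with medium but no cells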
# CSC inhib: cancer stem cell viability inhibitors, primary screen, luminescence; inhibition, % at 7.5 µM; cancer stem cell-like cells viability; 1.1% of 300,000 active; in the data active means inhibition above about 75%; tested in HMLE shEcad cells
# aSyn 5UTR inh: MLPCN primary screen, SNCA 5' untranslated region; 0.82% of 300,000 active; alpha-synuclein 5'UTR reporter, inhibitor activity; inhibition, % (tested at 7.5 µM); in the data active means inhibition above about 60%;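 further: H4 neuroglioblastoma cells stably carrying SNCA 5'UTR luciferase fusion; 0% = DMSO wells and 100% = positive control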
# Gli antag conf: Gli-SUFU pathway antagonists, confirmation, single concentration, luciferase luminescence, Sufu-KO-LIGHT cells | shares compounds with Gli-Sufu block | Gli luciferase reporter | inhibition, % at 5 µM | 40% of 2,500 active | AID 602428, 2012;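 active means mean inhibition at 5 µM reaching about 45%, limit read from the data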;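 further: plate controls were DMSO-treated cells for no effect and wells lacking cells for full effect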
# SufuKO cytotox: cytotoxicity in Sufu-KO-LIGHT cells, confirmation, cytotoxicity control for Gli-SUFU antagonist project, cell-based, ATP luminescence, single concentration | shares compounds with Gli-Sufu block | cytotoxicity, % at 5 µM | 32% of 2,500 active;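 active means mean cytotoxicity at 5 µM above about 25%, limit read from the data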;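 further: cells exposed to compound overnight for roughly 16 to 18 hours; plate controls were DMSO wells with cells for no effect and medium without cells for full effect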
# Wnt3a cs: Wnt3a reporter signal inhibition, confirmation, counter-screen for Gli-SUFU antagonist project, Wnt-LIGHT cells, luminescence, single concentration; AID 651995, 2013; inhibition, % at 6.25 µM; 20% of 2,500 active; Wnt3a-driven luciferase reporter; shares compounds with Gli-Sufu block;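 active means mean inhibition above about 25%, limit read from the data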
# * = called active by the depositor; . = not tested or not shown. Compounds with a hit are over-represented: about 4.5% of the library has one in this group of screens.
SMILES,Jurkat NFkB inh,697 NFkB inh,Mdm2-MdmX inh,Gli-Sufu block,CSC inhib,aSyn 5UTR inh,Gli antag conf,SufuKO cytotox,Wnt3a cs
O=C(Nc1ccccc1)C1=C[C@@H](C2CC2)C[C@@H](OCc2ccc(CO)cc2)O1,-14,-21,21,0,-7,-30,.,.,.
CCOCCCNC(=O)c1oc2ccc3c(c2c1C)C(O)CC(C)(C)O3 (centres undefined),-10,0,18,-6,-4,6,.,.,.
COc1ccc(C)cc1NC(=O)CCN1CCN(c2ccccc2F)CC1,1,2,-6,59*,3,4,15,11,-1
Cc1ccc(CNC(=O)c2ccc(N3CCCC3=O)cc2)cc1,-3,7,-3,0,-4,-21,.,.,.
Cc1[nH]c(C)c(S(=O)(=O)NCc2ccccc2Cl)c1C(=O)N1CCCC1,-6,-8,-1,58*,10,13,15,7,-2
COc1ccc(-n2nnnc2CNC(=O)C(=O)c2c[nH]c3ccccc23)cc1,11,14,-3,3,-2,7,.,.,.
Cc1cc(C)cc(NC(=O)C2CCC(CNC(=O)[C@@H]3Cc4ccccc4CN3)CC2)c1 (some centres undefined),11,0,33,57*,-12,37,18,11,-59
Cc1ccc2ncnc(Nc3cccc(C(=O)O)c3)c2c1,1,14,-16,-5,-16,-2,.,.,.
Cc1nc2ccc(NS(=O)(=O)c3ccc(F)c(C)c3)cc2[nH]1,27,-21,18,62*,-1,-16,49*,21,27*
CCCCN1CCc2c(c3ccccc3n2Cc2ccccc2)C1,12,1,14,60*,0,-9,35,1,-31
Oc1ccccc1N1CCN(C(=S)Nc2ccc(SC(F)F)cc2)CC1,4,-11,-11,76*,1,-35,23,20,-9
CC(=O)Nc1ccc2c(c1)ncn2C,-4,20,9,1,2,4,.,.,.
CCOc1ccc(S(=O)(=O)NCCC(=O)NC2CCC(C)CC2)cc1 (centres undefined),-2,18,8,18,-16,.,.,.,.
COc1ccc(-n2ncc3c2CC(C)(C)CC3NC(=O)c2ccc(OC)o2)cc1 (centres undefined),8,-4,32,16,-9,-11,.,.,.
CC(=NNc1nc2ccccc2s1)c1ccncn1,.,.,.,52,.,.,71*,42*,21
Cc1ccc(C(=O)Nc2cccc(N3C(=O)C4CCC(C)CC4C3=O)c2)cc1 (centres undefined),-1,-4,2,-9,-4,-16,.,.,.
COc1cc2c(cc1OC)C(c1ccccc1F)NCC2 (centres undefined),2,8,17,-5,-13,-9,.,.,.
O=C(Nc1nc2c(F)cccc2s1)c1ccco1,-70,-149,-113,-19,-4,-121,.,.,.
COc1ccc(N2C(=O)CSC2c2ccccc2F)c(OC)c1 (centres undefined),25,8,23,10,-5,3,.,.,.
CC(C)(CNC(=O)c1ccc(-c2cccc(C(F)(F)F)c2)o1)N1CCOCC1,5,-3,-7,5,13,15,.,.,.
COc1ccc(CNC(=O)CCCn2ccc3cc(S(=O)(=O)N4CCCC4)ccc32)cc1,44,-17,46,59*,-6,-23,8,27*,-97
N=c1c(-c2nc3ccccc3[nH]2)cc(C(=O)c2ccco2)nn1-c1ccccc1,5,-13,38,62*,19,-39,35,6,-118
Cc1ccnc(NC(=O)CCC(=O)N(CC(=O)NCc2ccc(F)cc2)Cc2ccco2)c1,-21,-10,2,63*,-6,10,15,8,-6
CCN(CC(=O)N1CCOCC1)S(=O)(=O)c1cc(Cl)ccc1Cl,0,-22,-13,-1,-2,1,.,.,.
COc1cc(/C=N/NC(=O)c2ccccc2O)ccc1OC(=O)CC1SC(=O)NC1=O (centres undefined),1,9,18,58*,-9,-11,7,7,-48
SMILES,Jurkat NFkB inh,697 NFkB inh,Mdm2-MdmX inh,Gli-Sufu block,CSC inhib,aSyn 5UTR inh,Gli antag conf,SufuKO cytotox,Wnt3a cs
O=C1C(C2=NC(c3ccccn3)C3C(=O)N(c4ccccc4)C(=O)C23)=C(O)c2ccccc21 (centres undefined),10,8,8,2,-10,-12,.,.,.
COc1ccc(CCNC(=O)C2CCN(S(=O)(=O)c3cccc4cccnc34)CC2)cc1OC,-3,5,-2,52,10,-10,23,0,-17
CCOC(=O)c1oc2ccccc2c1NC(=O)C1CCCCC1,-4,0,13,97*,-8,9,24,19,-9
Cc1ccn2cc(-c3ccc(O)c(O)c3)nc2c1,-38,-93,-55,-24,33,41,.,.,.
COc1ccccc1Nc1nc(-c2c(C)nc3ncccn23)cs1,.,.,.,55*,.,-15,68*,59*,28*
CC1(C)CC(N2CCCCC2)=CC(=[N+]2CCCCC2)C1,44,-8,22,84*,14,0,87*,46*,48*
CN1/C(=C\C(=S)NC(=O)c2cccc(Br)c2)C(C)(C)c2ccccc21,31,-11,16,72*,10,-14,56*,13,9
Cc1c(Cl)cccc1NC(=O)NN1CCN(C)CC1,-5,12,-5,95*,-7,10,10,24,-7
COc1ccc(C(=O)N=S2CCN(C(=O)c3ccc(Cl)cc3)CC2)cc1,4,-7,24,3,20,9,.,.,.
CN(C(=O)Cn1cnc2sccc2c1=O)C1CCCCC1,1,-12,-16,-4,2,.,.,.,.

# Screening results as filed in PubChem.
